HSF1 inh: HSF1 inhibition; NIH3T3-HGL HSE-luciferase, MG132-induced, luminescence 8 h; active compounds read low; activity change, negative = inhibition, % at 7.5 µM (by protocol); actives 0.77% (n = 300,000);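 active = more than half of replicate wells show activity change below -50%, luminescence cut by over half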;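 note: luciferase reports HSF-1 transcriptional activity via heat shock element; 0% = median of DMSO wells and -100% = zero luminescence signal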
FXN GAA850 act: frataxin GAA850 promoter activation; HEK293 lucGAA850 FXN promoter luciferase reporter, 24 h; percent of 10 µM SAHA response; activation, % at 6 µM; actives 0.56% (n = 360,000); AID 540364;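 active = activation above the average of all compounds screened plus 3 SD, cutoff fixed separately per campaign, cut at about 7.5% in these data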;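 note: 0% = DMSO wells and 100% = 10 µM SAHA wells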
HSF-1 act: increases HSF-1 driven luciferase reporter signal; NIH3T3-HGL HSF-1 luciferase reporter, MG132, 8 h; 100% = twice DMSO control signal; activation, % at 9 µM; actives 1.7% (n = 300,000);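 active = mean replicate activation of at least 50% with a set share of replicates each reaching 50%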;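 note: 0% = median of the neutral control wells and 100% = twice that signal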
AHR activator: activators of human aryl hydrocarbon receptor. P35869. AHR-responsive luciferase reporter cells, luminescence. activation, % at 5 µM. actives 2.5% (n = 320,000). AID 2796; in the data active = activation above about 47%;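 note: 0% = vehicle wells and 100% = reference agonist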
Target sequence (P35869 whole entry, looked up): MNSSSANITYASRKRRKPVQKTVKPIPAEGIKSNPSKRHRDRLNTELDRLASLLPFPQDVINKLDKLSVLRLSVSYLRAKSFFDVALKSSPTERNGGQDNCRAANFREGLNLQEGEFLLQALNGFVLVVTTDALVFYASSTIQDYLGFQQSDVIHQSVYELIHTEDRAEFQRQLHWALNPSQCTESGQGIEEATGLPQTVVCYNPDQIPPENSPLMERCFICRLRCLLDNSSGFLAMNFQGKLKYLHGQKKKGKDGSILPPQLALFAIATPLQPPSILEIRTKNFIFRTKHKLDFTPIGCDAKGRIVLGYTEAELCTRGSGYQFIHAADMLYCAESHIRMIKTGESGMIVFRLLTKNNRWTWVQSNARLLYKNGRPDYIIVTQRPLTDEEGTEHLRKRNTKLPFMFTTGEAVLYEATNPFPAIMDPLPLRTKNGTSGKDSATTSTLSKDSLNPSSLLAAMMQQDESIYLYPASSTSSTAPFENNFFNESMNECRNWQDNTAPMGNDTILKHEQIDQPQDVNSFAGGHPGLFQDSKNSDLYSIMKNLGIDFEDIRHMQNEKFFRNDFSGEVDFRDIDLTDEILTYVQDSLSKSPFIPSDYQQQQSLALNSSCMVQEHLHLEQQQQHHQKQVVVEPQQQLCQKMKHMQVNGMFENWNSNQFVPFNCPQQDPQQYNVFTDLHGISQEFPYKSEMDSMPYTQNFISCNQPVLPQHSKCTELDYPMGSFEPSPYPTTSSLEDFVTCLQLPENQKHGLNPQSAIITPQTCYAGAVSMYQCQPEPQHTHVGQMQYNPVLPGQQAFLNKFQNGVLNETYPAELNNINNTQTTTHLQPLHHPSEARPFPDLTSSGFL
* marks the source's active call; other numbers are inactive results; nt = no result given. Only some compounds are listed: those with a hit (about 4.6% of all), similar ones and a draw of the others.

SMILES	HSF1 inh	FXN GAA850 act	HSF-1 act	AHR activator
CCOc1cc(/C=C2/NC(=O)N(Cc3ccccc3F)C2=O)ccc1O	59	-1	86*	6
COc1ccc(C(F)(F)F)cc1NC(=O)c1nc2nc(C)cc(C(F)F)n2n1	-1	-2	17	16
COC(=O)c1sc(NC(=O)/C=C/c2ccc(C)o2)nc1C	28	4	57*	2
COc1ccccc1OCc1cc(C(=O)N2CCCC(OCc3cccnc3)C2)no1 (configuration not stated)	39	6	63*	33
Cn1c2ccccc2c2cc(/C=C(\NC(=O)c3ccccc3)C(=O)O)ccc21	nt	3	nt	13
COc1ccc(NC(=O)COc2ccc3c(c2)CCC3)cc1S(N)(=O)=O	nt	2	nt	2
CCCn1c(NC(=O)c2ccccc2Br)nc2ccccc21	2	1	20	47*
CCC1CCCCN1S(=O)(=O)c1ccc(S(=O)(=O)N(Cc2cccs2)C2CC2)cc1 (configuration not stated)	14	2	36	0
CC(=O)Nc1ccc(-c2csc(Nc3ccccn3)n2)cc1	42	4	49	5
COc1ccc(N2CCN(c3cc(=O)n(Cc4ccc(F)cc4)c(=O)[nH]3)CC2)cc1	nt	-1	nt	0
COC/C=C/C1=CC2=CC(=O)C(C)(OC(=O)c3cnc4ccccc4n3)C(=O)C2=CN1CCCCO (configuration not stated)	-3	0	-7	0
CC(=O)Nc1ccc(NC(=O)c2nc(S(=O)(=O)Cc3ccccc3)ncc2Cl)cc1	-94*	6	-94	1
CCn1c(=O)c(C(=O)NCc2ccccc2)c(O)c2ccccc21	8	2	7	7
CCc1c(C)nc(SCC(=O)c2cccs2)c(C#N)c1C	nt	5	nt	94*
C/C(N)=C(/C#N)C(=O)CSc1nnc(-c2ccc3c(c2)OCO3)o1	50	0	76*	13
COc1ccc(/C=C(\C#N)C(=O)Nc2ccccn2)cc1	24	1	75*	5
O=C(Nc1ccccc1)n1ccc(-c2ccc(-n3ccnc3)cc2)n1	2	nt	18	83*
Cc1cc(Cl)ccc1N(CC(=O)NCCSCc1ccco1)S(C)(=O)=O	10	2	25	6
O=[N+]([O-])c1ccc(N/N=C/c2cccc(O)c2)cc1	5	-1	31	0
O=C(N/N=C/c1cn(-c2ccccc2)nc1-c1cc2ccccc2o1)c1cccnc1	11	7	29	51*
COCCn1nnnc1C(c1ccccc1OC)N1CCN(c2ccccc2)CC1 (configuration not stated)	1	0	1	67*
O=C(O)CSc1nnc(-c2ccccc2O)n1Cc1ccccc1	1	-1	-4	2
Cc1csc2ncc(C(=O)NCc3ccccc3Cl)c(=O)n12	5	2	1	45
CNC(=O)NC(=S)NC(=O)c1cccc(Cl)c1	-2	3	15	3
CCOC(=O)N1CCN(CC(=O)Nc2c(C(=O)OC)[nH]c3cc(C)ccc23)CC1	-7	0	-4	64*
SMILES	HSF1 inh	FXN GAA850 act	HSF-1 act	AHR activator
CCc1ccc(C(=O)COC(=O)C(CCSC)NC(=O)C23CC4CC(CC(C4)C2)C3)cc1 (configuration not stated)	1	2	38	1
Cc1nn(-c2ccccc2)c2sc(C(=O)O)cc12	3	0	-5	1
CN(C(=O)c1cccc(NC(=O)Cc2cccc(NC(=O)C3CCN(C(=O)C4CC4)CC3)c2)c1)C1CC1	nt	1	nt	nt
Cc1ccc(S(=O)(=O)Nc2c(O)ccc3ccccc23)cc1	-3	-1	12	54*
O=C(O)c1ccc(/C=C/c2nc3ccccc3c(=O)[nH]2)cc1	-2	0	5	-2
CN(C)S(=O)(=O)Oc1ccsc1C(=O)Nc1ccc(C(F)(F)F)cc1	-4	2	3	55*
O=C(C#Cc1ccccc1)c1ccc([N+](=O)[O-])cc1	51	13*	61*	nt
N#Cc1cccc(NC(=O)c2cc(C3CCCCN3C(=O)CCCc3ccccc3)on2)c1 (configuration not stated)	nt	-2	nt	nt
COc1ccc(NC(=O)CSc2nnc(-c3ccco3)n2N)cc1Cl	13	1	23	1
O=C(N/N=C/c1c[nH]c2ccccc12)c1ccccc1	7	5	20	17
CC(=O)c1ccccc1Oc1cc(NN2CCCCC2)c([N+](=O)[O-])cc1[N+](=O)[O-]	8	-1	7	46
O=C(COC(=O)c1ccccc1)c1ccc(Br)cc1	52	6	58*	0
O=C(OCn1ncc(Br)c(Br)c1=O)c1ccc(F)cc1	-94*	-15	-95	6
CCOC(=O)C1=C(C)NC(C)=C(C(=O)OCC)C1C(=O)O	nt	-1	nt	2
CC(NS(=O)(=O)c1ccc(Br)cc1)C(=O)NCc1ccco1 (configuration not stated)	11	2	17	0
Cc1ccc(CN2C(=O)C(C)Oc3ccccc32)cc1 (configuration not stated)	-6	4	-7	0
O=C(NC(=S)Nc1ccccc1N1CCCC1)c1ccccc1Br	0	3	4	75*
Nc1nc(F)nc2c1ncn2[C@@H]1O[C@H](CO)[C@@H](O)[C@H]1O	-56*	-14	-62	-5
COc1ccc(OC)c(/C(O)=C/C(=O)C(=O)Nc2ccccc2OC)c1	0	0	1	13
Cc1[nH]c2ccccc2c1-c1csc(NC(=O)CSCCO)n1	-8	1	-4	50*
Cc1cc(C)cc(OCC(O)CN2CC(C)OC(C)C2)c1 (configuration not stated)	-63*	1	-71	1
O=C(NC1CCCC1)c1cnc2n(c1=O)CCS2	-9	2	-11	60*
Cn1nc([N+](=O)[O-])nc1S(C)(=O)=O	17	18*	32	nt
CCc1nnc(NC(=O)c2c(OC)cccc2OC)s1	-5	0	0	2
CCOC(=O)c1cnn(-c2ccc(C(F)(F)F)cn2)c1N	32	6	61*	-3
SMILES	HSF1 inh	FXN GAA850 act	HSF-1 act	AHR activator
O=C(Cn1nc(-c2ccccc2)ccc1=O)NCc1ccc2c(c1)OCO2	-7	-1	-10	68*
Cc1cccc(N(C(=O)c2ccco2)C(C(=O)NC2CCCC2)c2cccnc2)c1C (configuration not stated)	-79*	-1	-84	4
Cc1ccc(C)c(NC(=O)C2CC=CCC2C(=O)O)c1 (configuration not stated)	-6	3	8	4
CCOc1ccc(S(=O)(=O)N2CN(c3cccc(C(C)=O)c3)c3nc4ccccc4nc32)cc1	nt	1	nt	56*
CCOc1cc(C(=S)N2CCCC2)ccc1O	-31	1	-45	-3
Cc1cccc(C(=O)OCC(=O)c2ccc3c(c2)OCO3)c1O	45	3	66*	2
CCCc1c(C(=O)Nc2ccc(OC)cc2)cnn1-c1ccccc1	-1	2	21	73*
Cc1c(C#N)c(NC(=O)CCl)n(Cc2ccccc2)c1C	21	-3	57*	-3

Source: PubChem BioAssay
